An excerpt weighted towards active compounds, which were near 3% of everything screened.
SENP6 inh: SENP6 protease inhibitors, primary screen, biochemical, luminescence, uHTS; Recombinant SENP6 catalytic domain, aminoluciferin luminescence; Sentrin-specific protease 6 (Homo sapiens), Q9GZR1; 330,000 compounds, 1.8% hits; inhibition, % at 10 µM;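 active = inhibition above about 50% at the single tested dose, limit read from the data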
Target sequence (Q9GZR1 628-1112 limits assumed): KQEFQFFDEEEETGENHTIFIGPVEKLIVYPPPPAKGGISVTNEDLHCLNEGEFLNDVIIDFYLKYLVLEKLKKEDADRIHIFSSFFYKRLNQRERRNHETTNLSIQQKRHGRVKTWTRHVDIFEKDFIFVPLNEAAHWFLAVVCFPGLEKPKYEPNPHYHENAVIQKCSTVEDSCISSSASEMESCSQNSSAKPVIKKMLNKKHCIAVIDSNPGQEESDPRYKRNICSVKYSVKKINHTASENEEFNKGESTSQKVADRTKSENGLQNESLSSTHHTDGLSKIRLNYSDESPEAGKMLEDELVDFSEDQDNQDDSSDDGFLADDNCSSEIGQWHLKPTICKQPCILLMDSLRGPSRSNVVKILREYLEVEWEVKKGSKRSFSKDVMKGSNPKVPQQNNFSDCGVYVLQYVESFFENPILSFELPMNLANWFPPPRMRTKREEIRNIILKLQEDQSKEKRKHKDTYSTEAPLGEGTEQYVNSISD
SENP7 block: SENP7 protease inhibitors, primary screen, biochemical, luminescence, uHTS | 330,000 compounds, 1.5% hits | inhibition, % at 5 µM | recombinant SENP7, Z-RLRGG-aminoluciferin luminescence, 40 min | Sentrin-specific protease 7 (Homo sapiens), Q9BQF6 | AID 434973, 2010;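 active = inhibition above about 50% at the single test dose, limit read from the data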
SENP8 block-1: SENP8 protease inhibitors, primary screen, biochemical, luminescence; Sentrin-specific protease 8 (Homo sapiens), Q96LD8; purified SENP8, Z-RLRGG-aminoluciferin cleavage; inhibition, % at 10 µM; 330,000 compounds, 1.2% hits; AID 2540, 2010; in the data active = inhibition above about 50%
Target sequence (Q96LD8 whole entry, looked up): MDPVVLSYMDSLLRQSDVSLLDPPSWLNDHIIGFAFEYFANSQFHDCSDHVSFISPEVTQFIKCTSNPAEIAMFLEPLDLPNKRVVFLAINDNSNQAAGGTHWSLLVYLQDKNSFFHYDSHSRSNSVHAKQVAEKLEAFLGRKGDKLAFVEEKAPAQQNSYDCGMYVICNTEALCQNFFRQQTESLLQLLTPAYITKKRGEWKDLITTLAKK
PPC-1+TRAIL kill: compounds killing PPC-1 cancer cells with TRAIL present, primary screen, TRAIL potentiator project, ATPLite luminescence, uHTS. cell killing (% activity), % at 4 µM or 5 µM. 220,000 compounds, 0.41% hits. PPC-1 cells + TRAIL, ATPLite viability luminescence;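 active = cell killing above 50% in the first pass at 4 µM, then a duplicate retest at 5 µM averaging 50% or more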
SENP8 block-2: human SENP8 protease inhibitors, primary screen, biochemical, fluorescence, Nedd8 protein substrate, uHTS. Sentrin-specific protease 8 (Homo sapiens), Q96LD8. recombinant SENP8. inhibition, % at 20 µM. 360,000 compounds, 0.64% hits. AID 602440, 2012; in the data active = inhibition mostly above about 40%, no sharp cut-off; inactive = mostly below about 27%
C8 TRAIL sens: viability loss with TRAIL in NB7+C8 cells, primary screen, TRAIL sensitizer project, cell-based, ATPlite luminescence; inhibition (viability loss, TRAIL sensitization), % at 10 µM; 360,000 compounds, 1% hits;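 active = compounds causing at least 50% loss of cell viability in the single-dose screen, relative to plate controls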
SENP8 conf: human SENP8 protease inhibitors, confirmation, biochemical, Nedd8 protein substrate, single concentration; shares compounds with SENP8 block-2; purified SENP8, Nedd8-AMC/pro-Nedd8 cleavage fluorescence, 30 min; inhibition, % at 25 µM; 1,400 compounds, 15% hits; AID 624319, 2012; in the data active = inhibition mostly above about 39%, no sharp cut-off; inactive = mostly below about 34%
Large screens that a line does not name were inactive (follow-up assays come after a bar, where shown).

CC(C)(C)c1nnc2sc(SCCN3C(=O)c4ccccc4C3=O)nn2c1=O	none
COc1ccc(N2C(=O)[C@@H]3[C@H](C2=O)[C@H]2c4ccccc4C=CN2[C@@H]3C(=O)Nc2ccccc2)cc1	SENP8 block-2 44 | SENP8 conf 80
CC(C)C(=O)Nc1ccc(Cl)cc1-c1nc2ccccc2[nH]c1=O	none (no result: PPC-1+TRAIL kill)
Cc1cccc2[nH]c3c(=O)n(CCN4CCNCC4)cnc3c12	none
O=[N+]([O-])c1cc(Cl)ccc1NCCNc1ncc(C(F)(F)F)cc1Cl	SENP8 block-2 43 | SENP8 conf inactive
COc1cc(C2(c3ccc(O)c(OC)c3)C(=O)Nc3c(C)cc(Br)cc32)ccc1O	SENP8 block-2 40 (no result: PPC-1+TRAIL kill) | SENP8 conf inactive
Cc1cc(C)n(C(CC(=O)N2CCc3ccccc3C2)C(=O)O)n1 (stereo not drawn)	SENP8 block-2 44 | SENP8 conf inactive
CCC(=O)n1nc(-c2ccc(Cl)cc2)nc1N	none
CCCCn1c(SCC(=O)NCc2ccc(OC)c(C(=O)O)c2)nc2cc(S(N)(=O)=O)ccc21	none (no result: PPC-1+TRAIL kill)
CCCCOc1ccc(CNC(=S)N/N=C/c2ccc(OC)c(OC)c2)cc1	none
O=C1CC(N2CCOCC2)=NN1c1ccc([N+](=O)[O-])cc1	SENP8 block-2 76 | SENP8 conf 46
NS(=O)(=O)c1ccc(CCNC(=O)COC(=O)c2ccc([N+](=O)[O-])o2)cc1	SENP8 block-2 47 (no result: PPC-1+TRAIL kill) | SENP8 conf 89
CC(C)(C)NS(=O)(=O)c1ccc(Oc2ncc(C(F)(F)F)cc2Cl)cc1	SENP8 block-2 40 | SENP8 conf inactive
COc1ccc(NS(=O)(=O)NC(=O)c2c(C)n(C)c3ccccc23)cc1	SENP8 block-2 39 (no result: PPC-1+TRAIL kill) | SENP8 conf inactive
O=C(NC1C2CCCC1CN(C1CC1)C2)c1ccc(Cl)cc1 (stereo not drawn)	none (no result: PPC-1+TRAIL kill)
OCCSc1nc(N2CCOCC2)nc(N2CCOCC2)n1	none
CCCCn1nnnc1C(c1ccccc1)N1CCN(c2ncc(C(F)(F)F)cc2Cl)CC1 (stereo not drawn)	none (no result: SENP6 inh, SENP7 block, SENP8 block-1, PPC-1+TRAIL kill)
Cc1[nH]c2ccccc2c1/C=N\NC(=O)CNc1ccc2c(c1)OCO2	none
CCCCCn1c(N)c(C#N)c2nc3ccccc3nc21	none
NC(=O)CC(NC(=O)c1ccccc1)c1ccc(NC2CCCCC2)c([N+](=O)[O-])c1 (stereo not drawn)	SENP8 block-2 43 | SENP8 conf inactive
COc1ccc([N+](=O)[O-])cc1NC(=S)NC(=O)C(C)(C)C	SENP8 block-2 40 | SENP8 conf inactive
COc1ccccc1NC(=O)c1nc[nH]c1C(=O)Nc1ccccc1OC	none
COc1ccc(CCN=C(C)C2=C(O)C(c3ccccc3)OC2=O)cc1OC (stereo not drawn)	none
CCOc1cccc(C(=O)Nc2cccc(C(C)=O)c2)c1	none
CC(=O)Nc1ccc(NC(=O)/C=C/c2ccccc2)cc1	none
CC1=NN(c2ccccc2C)C(=O)C1	SENP8 block-2 51 (no result: SENP6 inh, SENP7 block, SENP8 block-1, PPC-1+TRAIL kill) | SENP8 conf inactive
COc1ccc(CNC(=O)Nc2cc(C)cc(C)c2)cc1	SENP8 block-2 43 | SENP8 conf inactive
CC1=NN(c2ccc(C)c(C)c2)C(=O)C1C(c1cccc(O)c1)C1C(=O)N(c2ccc(C)c(C)c2)N=C1C (stereo not drawn)	SENP8 block-2 81 | SENP8 conf 52
Cc1ccc(N2C(=O)C3C4C=CC(C4)C3C2=O)cc1C (stereo not drawn)	none
O=C(COc1ccccc1)Nc1cc(Cl)ccc1Cl	none (no result: PPC-1+TRAIL kill)
COc1cc(NCCCNC(C)C)c2nccc(C)c2c1	SENP8 block-2 65 (no result: SENP6 inh, SENP7 block, SENP8 block-1, PPC-1+TRAIL kill) | SENP8 conf 48
CC1CCN(c2nc3ccc(C(=O)NCCCN4CCCCC4)cc3s2)CC1	none (no result: PPC-1+TRAIL kill)
COc1ccccc1N(C)S(=O)(=O)c1ccc(C)c(C(=O)Nc2nccs2)c1	none (no result: PPC-1+TRAIL kill)
O=c1ccc(Br)c[nH]1	SENP8 block-2 42 | SENP8 conf inactive
COc1ccc(CC(=O)OCC(=O)Nc2ccc(N3CCOCC3)cc2)cc1	none
COc1nc(/C=C/N(C)C)c([N+](=O)[O-])c(OC)n1	SENP8 block-2 43 | SENP8 conf inactive
CCOC(=O)C1=C(CN2CCSCC2)NC(=O)NC1c1cccc([N+](=O)[O-])c1 (stereo not drawn)	SENP8 block-2 44 | SENP8 conf inactive
Cc1ccc(C)c(Oc2cc(NN3CCCCC3)c([N+](=O)[O-])cc2[N+](=O)[O-])c1	SENP8 block-2 42 (no result: PPC-1+TRAIL kill) | SENP8 conf inactive
COc1ccc(-c2cc(C(F)(F)F)c3c(=O)n(-c4ccccc4)[nH]c3n2)cc1	SENP8 block-2 41 | SENP8 conf inactive
CCCCn1c(N)c(N(CCOC)C(=O)c2cc(Cl)nc3ccccc23)c(=O)[nH]c1=O	none (no result: PPC-1+TRAIL kill)
CC(C)(C)C(=O)N1CCN(c2ccc(NC(=O)c3ccc([N+](=O)[O-])o3)cc2)CC1	SENP8 block-2 48 (no result: PPC-1+TRAIL kill) | SENP8 conf inactive
Cc1ccc(S(=O)(=O)NC(=O)Nc2ccc(N(C)C)cc2)cc1	SENP8 block-2 75 (no result: PPC-1+TRAIL kill) | SENP8 conf 64
Cc1ccc(N(CC(=O)NCc2ccccn2)S(=O)(=O)c2ccccc2)cc1C	none (no result: PPC-1+TRAIL kill)
CC(=O)c1cccc(NS(=O)(=O)N2CCCCC2)c1	SENP8 block-2 41 | SENP8 conf inactive
COc1ccc(NC(=O)N2CCNC(=O)C2CC(=O)Nc2ccc(F)cc2)cc1 (stereo not drawn)	none (no result: PPC-1+TRAIL kill)
COc1ccc(C(=O)N2C=Cc3ccccc3C2C#N)cc1 (stereo not drawn)	SENP8 block-2 50 (no result: SENP6 inh, SENP7 block, SENP8 block-1, PPC-1+TRAIL kill) | SENP8 conf 74
O=c1cc(CN2CCN(c3ccc(Cl)c(Cl)c3)CC2)c2c(ccc3ccccc32)o1	none (no result: SENP6 inh, SENP7 block, SENP8 block-1, PPC-1+TRAIL kill)
NNc1nnc2c3cc(F)ccc3n(CCc3ccccc3)c2n1	SENP8 block-2 52 (no result: PPC-1+TRAIL kill) | SENP8 conf inactive
Cc1ccc2[nH]c(C)c(/C=C/c3cc[n+](C)cc3)c2c1	SENP8 block-2 40 (no result: PPC-1+TRAIL kill) | SENP8 conf inactive
CCN(CC)c1ccc(NC2CC(=O)N(CCc3ccc(OC)cc3)C2=O)cc1 (stereo not drawn)	SENP8 block-2 74 | SENP8 conf inactive
CCn1c(C)nc2cc(C(=O)N/N=C/c3ccccc3)ccc21	none
O=c1nccc(Nc2ccccc2)[nH]1	none
O=C1C(=Cc2ccccc2O)SC(=S)N1CCCN1CCOCC1	none (no result: SENP6 inh, SENP7 block, SENP8 block-1, PPC-1+TRAIL kill)
O=C(COC(=O)c1ccc([N+](=O)[O-])o1)NC1CCS(=O)(=O)C1 (stereo not drawn)	SENP8 block-2 50 | SENP8 conf 89
Cc1ccc(CN2CC(C(=O)O)CC2=O)cc1 (stereo not drawn)	SENP8 block-2 40 | SENP8 conf inactive

Assay outcomes as filed in PubChem.
